From PubChem BioAssay
Compounds with a hit are over-represented: about 1.5% of the library has one in this group of screens.
MCL1-BIM inh = inhibitors of MCL1 binding to BIM-BH3, primary screen, biochemical, fluorescence polarization | Induced myeloid leukemia cell differentiation protein Mcl-1 (Homo sapiens), Q07820 | GST-MCL1 / FITC-Bim-BH3 fluorescence polarization | inhibition, % at 10.9 µM | actives 0.68% (n = 320,000) | AID 2057, 2009;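 active means inhibition above the mean inhibition of all tested compounds plus 3 SD, set per campaign, cut at about 40% in these data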;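 further: higher means more loss of mP so more displacement of Bim peptide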
Bcl-xL primary = inhibitors of human Bcl-xL, primary screen, biochemical, fluorescence polarization, HTS. inhibition, % at 10.9 µM. actives 0.7% (n = 320,000). Bcl-2-like protein 1 (Homo sapiens), Q07817. GST-Bcl-xL / FITC-Bim BH3 peptide fluorescence polarization;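 active means inhibition above the mean of all tested compounds plus 3 SD, cutoff set per campaign, cut at about 30% in these data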;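 further: inhibitors lower millipolarization by displacing the labeled peptide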
Target sequence (Q07817 whole entry, looked up): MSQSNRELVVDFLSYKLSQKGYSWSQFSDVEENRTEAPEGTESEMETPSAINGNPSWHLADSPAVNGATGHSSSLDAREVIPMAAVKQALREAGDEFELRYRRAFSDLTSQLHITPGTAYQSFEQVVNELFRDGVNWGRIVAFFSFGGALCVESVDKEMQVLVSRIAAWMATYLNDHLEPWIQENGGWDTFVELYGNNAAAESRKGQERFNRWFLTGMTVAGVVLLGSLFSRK
GLD-1 TGE inh = GLD-1/TGE RNA complex disruptors, primary screen, biochemical, fluorescence polarization; Female germline-specific tumor suppressor gld-1 (Caenorhabditis elegans), Q17339; purified GLD-1 + fluorescein TGE RNA; inhibition, % at 5.96 µM; actives 0.44% (n = 320,000);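 active means percent inhibition above a per-plate cutoff, the plate mean of test compounds plus 3 SD, cut at about 30% in these data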
IDE cell activ = human IDE activators in live cells, primary screen, fluorescence polarization, HEK cells, FAbeta-B substrate; AID 493087, 2011; actives 0.073% (n = 340,000); Insulin-degrading enzyme (Homo sapiens), P14735; activation, % at 5.96 µM; FAbeta-B cleavage; 0% vehicle, 100% cell-free pure enzyme wells;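 active means activation above the mean of all tested compounds plus 3 SD, set per screening campaign, cut at about 17% in these data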
MEX-5 binding = MEX-5 zinc finger RNA-binding disruptors – biochemical, C. elegans, fluorescence polarization, MLPCN library, primary screen; Zinc finger protein mex-5 (Caenorhabditis elegans), Q9XUB2; MEX-5/FITC-TCR2 RNA binding; hits give low values; activity score (negative = inhibition of binding), % at 10 µM; actives 0.38% (n = 300,000);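 active means inhibition past about -25% in most replicates, and total fluorescence under double the plate's negative control median, limit read from the data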
Target sequence (Q9XUB2 whole entry, looked up): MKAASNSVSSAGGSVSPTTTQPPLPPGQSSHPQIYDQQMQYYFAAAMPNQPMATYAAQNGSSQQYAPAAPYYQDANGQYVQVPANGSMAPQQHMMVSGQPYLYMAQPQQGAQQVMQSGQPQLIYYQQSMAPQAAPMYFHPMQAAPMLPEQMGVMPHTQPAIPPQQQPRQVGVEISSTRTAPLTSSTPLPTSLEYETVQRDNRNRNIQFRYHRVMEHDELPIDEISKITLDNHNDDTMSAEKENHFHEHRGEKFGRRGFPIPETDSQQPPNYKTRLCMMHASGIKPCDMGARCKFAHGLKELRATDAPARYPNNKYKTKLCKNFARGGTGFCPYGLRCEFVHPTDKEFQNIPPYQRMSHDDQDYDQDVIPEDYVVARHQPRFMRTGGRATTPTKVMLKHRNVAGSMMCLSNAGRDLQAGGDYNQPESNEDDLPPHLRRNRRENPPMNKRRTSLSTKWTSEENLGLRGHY
IDE inh = human IDE inhibitors in live cells, primary screen, fluorescence polarization, HEK cells, FAbetaB substrate; Insulin-degrading enzyme (Homo sapiens), P14735; FAbetaB cleavage; inhibition, % at 5.59 µM; actives 0.41% (n = 320,000); AID 434962, 2010;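 active means percent inhibition above the average of all tested compounds plus 3 SD, set per screening campaign, cut at about 16% in these data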;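 further: IDE supplied by intact live HEK cells; FP after avidin binding of uncleaved biotin substrate so inhibition keeps polarization high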
Each line names hits and unclear results; the compound was inactive in the other large screens; ! = a repeat was not active.

COc1ccc2[nH]c(C)c(CCNCc3cccnc3)c2c1	MCL1-BIM inh 41, Bcl-xL primary 42 (no result: MEX-5 binding)
CCn1cc(C=C2C(=O)N(C)C(=O)N(C)C2=O)c2ccccc21	none
N#CCC(=O)NN1Cc2ccccc2C1=N	Bcl-xL primary 75
CCc1nnc(NS(=O)(=O)c2ccc(N=Cc3c(O)n(-c4ccc(Cl)cc4)c(=O)[nH]c3=O)cc2)s1	IDE cell activ 50, MEX-5 binding -28
Cc1ccc(N2C(=O)NC(=O)/C(=C\c3ccc([N+](=O)[O-])o3)C2=O)cc1	MEX-5 binding -68 (no result: IDE cell activ)
CC1=NNC(=O)C1Br (stereo not given)	none (no result: MCL1-BIM inh, Bcl-xL primary, GLD-1 TGE inh, MEX-5 binding, IDE inh)
O=C(N/N=C/c1c(O)n(Cc2ccccc2)c(=O)[nH]c1=O)c1ccccc1O	MEX-5 binding -36
CN1C(=O)C[N+]([O-])=C(c2ccccc2)c2cc(Cl)ccc21	none (no result: MCL1-BIM inh, Bcl-xL primary, GLD-1 TGE inh, MEX-5 binding, IDE inh)
O=c1c2ccccc2nc(/C=C/c2ccc(O)cc2)n1-c1cccc(O)c1	IDE inh 83
CC(C)[C@@]1(NC(=O)[C@@H]2C[C@@H]3c4cccc5[nH]cc(c45)C[C@H]3N(C)C2)O[C@@]2(O)[C@@H]3CCCN3C(=O)[C@H](Cc3ccccc3)N2C1=O	none
COC(=O)Cn1cc(C=C2C(=O)NC(=O)NC2=O)c2ccccc21	MEX-5 binding -27
CCN(CC)c1ccc(N=Cc2c(O)n(Cc3ccccc3)c(=O)[nH]c2=O)cc1	MEX-5 binding -29!
CC(=O)OC1C(=O)OCC23CCC4(C)OC4C2OC2CC(OC(=O)C=CC=CC(=O)OCCC1C)C3(C)C21CO1 (stereo not given)	none (no result: MCL1-BIM inh, Bcl-xL primary, GLD-1 TGE inh, MEX-5 binding, IDE inh)
COC1=CC2C3Cc4ccc(OC)c(O)c4C2(CCN3C)CC1=O (stereo not given)	none (no result: MEX-5 binding)
CN(C)[C@@H]1C(=O)C(C(N)=O)=C(O)[C@@]2(O)C(=O)C3=C(O)c4c(O)cccc4[C@@](C)(O)[C@H]3[C@H](O)[C@@H]12	MCL1-BIM inh active, Bcl-xL primary 153, GLD-1 TGE inh 93, MEX-5 binding -84
Cc1ccc(N2C(=O)/C(=C/c3ccc(CN(CCC#N)S(C)(=O)=O)o3)C(=O)NC2=S)cc1	MEX-5 binding -50
Cc1nc2ccccc2c(=O)n1-c1cccc(O)c1	none
CC(C)C[C@H]1C(=O)N2CCCC2[C@]2(O)O[C@](NC(=O)[C@@H]3C=C4c5cccc6[nH]cc(c56)CC4N(C)C3)(C(C)C)C(=O)N12 (stereo not given in full)	MCL1-BIM inh 194, Bcl-xL primary 152, GLD-1 TGE inh 117
CCOC(=O)c1c(N)n(Cc2ccco2)c2nc3ccccc3nc12	Bcl-xL primary 43, GLD-1 TGE inh 62 (no result: MEX-5 binding)
Cc1ccc2c(c1N)C(=O)c1ccccc1C2=O	MCL1-BIM inh 42, Bcl-xL primary 47 (no result: MEX-5 binding)
N=C1c2ccccc2CN1NC(=O)c1ccc(F)cc1	none
CCC(C)C1NC(=O)C(NC(=O)C(CC(C)C)N(C)C(=O)C2CCCN2C(=O)C(C)O)C(C)OC(=O)C(Cc2ccc(OC)cc2)N(C)C(=O)C2CCCN2C(=O)C(CC(C)C)NC(=O)[C@H](C)C(=O)[C@H](C(C)C)OC(=O)CC1O (stereo not given in full)	none (no result: MCL1-BIM inh, Bcl-xL primary, GLD-1 TGE inh, MEX-5 binding, IDE inh)
COC(=O)C1C2c3ccccc3C(c3ccccc32)C1(C)C(=O)OC (stereo not given)	none (no result: MCL1-BIM inh, Bcl-xL primary, GLD-1 TGE inh, MEX-5 binding, IDE inh)
C[C@]12CC[C@H](O)C[C@H]1CC[C@@H]1[C@@H]2CC[C@]2(C)C(=O)CC[C@@H]12	none (no result: MCL1-BIM inh, Bcl-xL primary, MEX-5 binding)
O=[N+]([O-])/C=C/c1c(Cl)cccc1Cl	none (no result: MCL1-BIM inh, Bcl-xL primary, GLD-1 TGE inh, MEX-5 binding, IDE inh)
Cn1cccc1/C=C1\C(=O)NC(=O)N(CCC2=CCCCC2)C1=O	MEX-5 binding -37 (no result: MCL1-BIM inh, Bcl-xL primary, GLD-1 TGE inh, IDE inh)
CC(NC(=O)N1CC1(C)C)c1ccccc1 (stereo not given)	none (no result: MCL1-BIM inh, Bcl-xL primary, GLD-1 TGE inh, MEX-5 binding, IDE inh)
O=c1[nH]c(=O)n(-c2ccc(Br)cc2)c(O)c1C=NCCN1CCCCC1	MEX-5 binding -40
CCOC(=O)c1cc(CC)sc1/N=C/c1c(O)[nH]c(=S)[nH]c1=O	MEX-5 binding -29
CN(C)[C@@H]1C(=O)C(C(N)=O)=C(O)[C@@]2(O)C(=O)C3=C(O)c4c(O)ccc(Cl)c4[C@@](C)(O)[C@H]3C[C@@H]12	none
Cc1ccc(N2C(=O)NC(=O)/C(=C\c3ccc(N4CCOCC4)cc3)C2=O)cc1	none
CCC(c1ccc(C)cc1)N1C(=O)C2C3CCC(O3)C2C1=O (stereo not given)	none (no result: MEX-5 binding)
NC(=O)Cn1cc(C=C2C(=O)NC(=O)NC2=O)c2ccccc21	MEX-5 binding -74 (no result: MCL1-BIM inh, Bcl-xL primary, GLD-1 TGE inh, IDE inh)
Cc1cc(/C=C2\C(=O)NC(=O)N(c3cccc(Br)c3)C2=O)c(C)n1C	MEX-5 binding -28
COCC(C)OC(=O)c1c(N)n(Cc2ccco2)c2nc3ccccc3nc12 (stereo not given)	Bcl-xL primary 34, GLD-1 TGE inh 39
CC(=O)c1cccc(OCC(=O)N2CCN(CC(=O)Nc3cccc(F)c3)CC2)c1	none (no result: MEX-5 binding)
O=C(O)c1cc[c]([Hg][Cl])cc1	IDE inh 96 (no result: MEX-5 binding)
CC(OC(=O)c1cn(C)c2ccccc12)C(=O)N(C)c1ccccc1 (stereo not given)	none (no result: MCL1-BIM inh, Bcl-xL primary, GLD-1 TGE inh, MEX-5 binding, IDE inh)
COC(=O)Cn1cc(C(=O)c2ccccc2F)c2ccccc21	none (no result: MCL1-BIM inh, Bcl-xL primary, GLD-1 TGE inh, IDE inh)
Nc1c(C(=O)NCc2ccco2)c2nc3ccccc3nc2n1Cc1ccccc1	none
Cc1cccc(-n2c(O)c(C=NCCN3CCCCC3)c(=O)[nH]c2=O)c1	none
Cc1ccc(-c2nc3ccccc3c(=O)n2-c2cccc(O)c2)cc1	Bcl-xL primary 31
CCN(CC)c1ccc(N=Cc2c(O)n(-c3ccccc3)c(=O)[nH]c2=O)cc1	none
COC(=O)C1=C(c2ccc(F)cc2OCc2ccccc2)C[C@@H]2CC[C@H]1N2C(=O)NCCN1CCOCC1	none (no result: MEX-5 binding)
COc1ccc2[nH]cc(CCNCc3cccnc3)c2c1	none
CC[n+]1c(/C=C/C=C/c2ccc(N(C)C)cc2)sc2ccccc21	MEX-5 binding -28
COc1cc2c(c(OC)c1OC)-c1ccc(SC)c(=O)cc1C(NC(C)=O)CC2 (stereo not given)	none (no result: MCL1-BIM inh, Bcl-xL primary, GLD-1 TGE inh, MEX-5 binding, IDE inh)
COc1ccc(S(=O)(=O)N2Cc3cnnn3-c3ccccc3C2C#N)cc1 (stereo not given)	none (no result: MCL1-BIM inh, Bcl-xL primary, GLD-1 TGE inh, MEX-5 binding, IDE inh)
COc1ccc(CN2C(=O)NC(=O)/C(=C\c3ccco3)C2=O)cc1	MEX-5 binding -46
N#CC(C#N)=Cc1ccc(N2CCOCC2)cc1	MEX-5 binding -27
COc1cccc(N2C(=O)NC(=O)/C(=C/c3ccc4c(c3)Cc3ccccc3-4)C2=O)c1	MEX-5 binding -43
